Assay outcomes deposited in PubChem BioAssay by several laboratories.
CSC inhib: blocks cancer stem cells; hit rate 1.1% among 300,000; cancer stem cell-like cells viability, luminescence; inhibition, % at 7.5 µM; in the data active means inhibition above about 75%; inconclusive means no clear call, values can overlap the other calls; tested in HMLE shEcad cells
Jurkat NFkB inh: inhibitors of the PMA/ionomycin-induced NF-kB reporter in Jurkat cells | PMA/ionomycin-induced NF-kB luciferase reporter, luminescence | inhibition, % at 4 µM | hit rate 0.53% among 330,000; in the data active means inhibition above about 50%
Beta apoptosis: beta cell apoptosis inhibition; hit rate 0.8% among 300,000; protection from apoptosis, % (concentration not given with the values); INS-1E cytokine-induced death, ATP luminescence, 48 h; percent of positive-control rescue, neutral wells zero;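 active means Every replicate reaches about 75%, or at least half do and their mean reaches it too, limit read from the data; inconclusive means At least half of replicates reach the limit but their mean does not; inactive means Under half of replicates reach the limit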;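 further: higher means more ATP so stronger rescue from cytokine killing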
Gli-Sufu block: Gli-Sufu pathway antagonism | Sufu-KO-LIGHT fibroblasts, Gli luciferase reporter luminescence | hit rate 0.74% among 340,000 | inhibition, % at 5 µM | AID 588413;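 active means inhibition above about 55%, limit read from the data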
Mdm2 MdmX PPI: inhibitors of human Mdm2/MdmX interaction; O15151+Q00987; SaOS-2 split-luciferase Mdm2/MdmX complementation, luminescence; inhibition, % at 8 µM; hit rate 3% among 330,000;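 active means inhibition of at least 50% at 8 µM in the primary screen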
Target sequence (O15151 whole entry, looked up): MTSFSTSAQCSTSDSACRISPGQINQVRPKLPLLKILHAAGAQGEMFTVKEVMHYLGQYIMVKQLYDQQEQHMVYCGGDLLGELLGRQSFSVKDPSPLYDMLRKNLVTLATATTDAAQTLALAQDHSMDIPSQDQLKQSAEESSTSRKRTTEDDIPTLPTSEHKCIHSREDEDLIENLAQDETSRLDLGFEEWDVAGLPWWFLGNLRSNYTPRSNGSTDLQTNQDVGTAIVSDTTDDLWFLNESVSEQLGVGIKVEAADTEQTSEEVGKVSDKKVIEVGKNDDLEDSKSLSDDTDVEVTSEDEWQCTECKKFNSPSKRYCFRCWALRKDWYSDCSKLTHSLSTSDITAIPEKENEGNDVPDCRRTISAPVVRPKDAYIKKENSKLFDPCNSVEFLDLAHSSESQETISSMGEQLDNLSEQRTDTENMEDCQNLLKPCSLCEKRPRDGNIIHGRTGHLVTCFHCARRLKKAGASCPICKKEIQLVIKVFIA
Target sequence (Q00987 whole entry, looked up): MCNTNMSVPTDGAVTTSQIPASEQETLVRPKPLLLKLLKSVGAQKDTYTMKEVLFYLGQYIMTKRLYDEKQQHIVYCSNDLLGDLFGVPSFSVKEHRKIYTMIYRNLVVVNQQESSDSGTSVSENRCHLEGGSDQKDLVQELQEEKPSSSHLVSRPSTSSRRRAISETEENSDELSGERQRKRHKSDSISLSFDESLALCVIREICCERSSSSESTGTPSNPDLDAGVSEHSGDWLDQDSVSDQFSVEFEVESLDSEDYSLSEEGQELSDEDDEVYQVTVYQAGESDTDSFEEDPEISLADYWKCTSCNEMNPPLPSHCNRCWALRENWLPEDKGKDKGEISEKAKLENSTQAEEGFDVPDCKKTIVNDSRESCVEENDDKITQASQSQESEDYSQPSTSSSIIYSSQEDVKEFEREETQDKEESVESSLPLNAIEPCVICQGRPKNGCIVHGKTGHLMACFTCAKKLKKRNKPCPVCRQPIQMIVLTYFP
697 NFkB inh: lowers PMA/ionomycin-induced NF-kB signal in 697 B cells; 697 B-cell NF-kB luciferase reporter, 16 h; inhibition, % at 4 µM; hit rate 0.33% among 330,000; in the data active means inhibition above about 35%
Mdm2 MdmX conf: human Mdm2/MdmX binding inhibition, confirmed. inhibition, % at 8 µM. shares compounds with Mdm2 MdmX PPI. luminescent assay. hit rate 55% among 10,000; in the data active means inhibition above about 40%
Full FLuc ctr: counter-screen for Mdm2/MdmX inhibitors: full-length luciferase | hit rate 77% among 6,200 | AID 504607 | inhibition, % at 8 µM | shares compounds with Mdm2 MdmX PPI | SaOS-2 full-length luciferase counterscreen, luminescence;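 active means mean inhibition at 8 µM reaching about 37%, which flags the compound as non-specific, limit read from the data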;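 further: p53-null SaOS-2 cells with luciferase driven by a doxycycline-inducible promoter; compound on cells about two nights before reading with doxycycline added after day one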
Of the large screens only hits and unclear results are named; the others gave an inactive call (follow-up assays come after a bar, where shown). An excerpt weighted towards active compounds, which were near 4.5% of everything screened.

CC1(C)CC(NC(=O)c2sc3cc(Cl)ccc3c2Cl)CC(C)(C)N1	Mdm2 MdmX PPI 87 | Mdm2 MdmX conf 62 | Full FLuc ctr 46
CCOC(=O)N1CCN(C2CCCN(C(=O)c3ccccc3N(C)C)C2)CC1 (stereo not drawn)	none (no result: Beta apoptosis)
CCCOc1ccc(/C=C/c2c([N+](=O)[O-])c(=O)n(C)c(=O)n2C)cc1	none
Cc1nnc(NCc2n[nH]c(=O)c3ccccc23)c2ccccc12	Mdm2 MdmX PPI 75 | Mdm2 MdmX conf inactive
COc1cc(OC)cc(-c2sc3ccc(OC)cc3c2C#CC2(N)CCCCC2)c1	CSC inhib 104, Mdm2 MdmX PPI 96 | Mdm2 MdmX conf inactive
O=c1c(Cl)cc(Cl)nn1-c1ccccc1	Mdm2 MdmX PPI 55 | Mdm2 MdmX conf inactive
CCc1ccc2[nH]c(=O)c(CN(CCCN3CCOCC3)C(=O)Nc3cccc(Cl)c3)cc2c1	Mdm2 MdmX PPI 50.1 | Mdm2 MdmX conf inactive
CCOc1ccc2nc(NC(=O)Nc3ccccc3)sc2c1	none
Cc1csc(NC(=O)CSc2nnc(-c3ccc(Cl)cc3)n2N)n1	none
CCOC(=O)c1ccc(OCC2NCCc3cc(OC)c(OC)cc32)cc1 (stereo not drawn)	none
COc1cccc(Nc2nc(NCCO)c3ccccc3n2)c1	Mdm2 MdmX PPI 65 | Mdm2 MdmX conf 62 | Full FLuc ctr inactive
Nc1c(N(C(=O)Nc2ccc(Cl)c(Cl)c2)C2CCCC2)c(=O)[nH]c(=O)n1Cc1ccccc1	Mdm2 MdmX PPI 78 | Mdm2 MdmX conf inactive
Cc1ccc(-n2c(-c3ccccc3)cc(/C=N/NC(=O)CC#N)c2-c2ccccc2)cc1	Beta apoptosis 123, Mdm2 MdmX PPI 55 (no result: Gli-Sufu block) | Mdm2 MdmX conf inactive
CN(C)CCNc1ccc(-c2nn(C)c(=O)c3ccccc23)cc1[N+](=O)[O-]	Mdm2 MdmX PPI 52.8 | Mdm2 MdmX conf inactive | Full FLuc ctr 78.5
O[C@@H](c1cc(C(F)(F)F)nc2c(C(F)(F)F)cccc12)[C@H]1CCCCN1	Mdm2 MdmX PPI 99 | Mdm2 MdmX conf 78 | Full FLuc ctr 47
CN(C(=O)CSc1cc(C(=O)c2nccn2C)c2ccccc2n1)c1ccccc1	Beta apoptosis 106, Mdm2 MdmX PPI 53 (no result: CSC inhib) | Mdm2 MdmX conf 63 | Full FLuc ctr 81
O=C(COc1ccc(-c2nnco2)cc1)Nc1ccc(C(F)(F)F)cc1	none
O=C(O)c1ccccc1-c1ccccc1C(=O)Nc1ccc2c(c1)CCC2	none
CCC(C(=O)NCc1ccccn1)n1c2ccccc2c2nc(=O)cc(C)n21 (stereo not drawn)	none
CNC(=O)c1nnsc1S(=O)(=O)c1ccc(Cl)cc1	Mdm2 MdmX PPI 96 (no result: CSC inhib, Beta apoptosis) | Mdm2 MdmX conf 100 | Full FLuc ctr 51
COc1cc(OC)cc(C(=O)Nc2nc(-c3ccccc3)c(-c3ccccc3)o2)c1	Mdm2 MdmX PPI 56 | Mdm2 MdmX conf inactive
COc1cc(OC)cc(-c2sc3ccc(OC)cc3c2-c2ccc(OCCN3CCOCC3)cc2)c1	none (no result: CSC inhib, Jurkat NFkB inh, Beta apoptosis)
CC(=O)Nc1ccc(S(=O)(=O)N2CCC(c3nc4c(nnn4Cc4ccccc4Cl)c(=O)[nH]3)CC2)cc1	none (no result: Beta apoptosis)
Cc1cccn2cc(-c3c[nH]c4ccccc34)nc12	none
CCN1CCN(CCNC(=O)c2ccc3nc(-c4cccc(C)c4)c(-c4cccc(C)c4)nc3c2)CC1	Mdm2 MdmX PPI 100 | Mdm2 MdmX conf 59 | Full FLuc ctr inactive
CC1CCC(C(C)C)C(OC(=O)Cn2c(-c3ccc(F)cc3)[n+](C)c3ccccc32)C1 (stereo not drawn)	Beta apoptosis 105.1, Gli-Sufu block 80.9, Mdm2 MdmX PPI 89.0 | Mdm2 MdmX conf 93.2 | Full FLuc ctr 56.5
Cc1[nH]c2ccccc2c1CCN(Cc1cccnc1)C(=S)NC(C)(C)C	none
NC(=O)c1ccc(N=Nc2c(-c3ccccc3)[nH]n(-c3ccccc3)c2=O)cc1	Mdm2 MdmX PPI 93 (no result: Gli-Sufu block) | Mdm2 MdmX conf 85 | Full FLuc ctr 108
CCCCNC(=S)N(C)/N=C/c1ccc(F)cc1	none
COC(=O)c1nc(-c2ccccc2)nc(-c2ccccc2)c1C(=O)OC	none (no result: Beta apoptosis)
